# ATXN2 expr inh: inhibitors of ATXN2 expression | actives 0.72% (n = 360,000) | HEK-293 ATXN2-luciferase reporter, luminescence, 24 h | AID 1745845 | Potency, µM (titrated, usually from 57 µM), for inactives: at the highest dose activity change, negative = inhibition, usual class: inhibitors; also: % is scaled to controls: 0 for no effect and ±100 for the full control effect; nearly all actives have a fitted effect of over 55% in size
#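 ATXN2-luciferase reporter cells (luciferase flanked by upstream and downstream ATXN2 gene portions) were treated 24 h at 37 °C with compounds at up to 57 uM. SteadyGlo luminescence gave expression; GF-AFC fluorescence gave viability.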
# S2 tox: reduces viability in counter-screen for ATXN expression inhibitors; S2 cells (HEK-293 line with an ATXN2-luciferase reporter) viability, CellTiter-Fluor protease fluorescence, 24 h; Potency, µM (highest dose often 56.7 µM), hits mostly cytotoxic; actives 0.49% (n = 400,000); AID 651635; also: nearly all actives have a fitted effect of over 40% in size
# TGFb SMAD3 inh: blocks TGF-b signaling | HepG2 CAGA-GFP TGF-b/SMAD3 reporter, GFP fluorescence, 18 h; TGF-beta stimulated, 500 pg/mL final | Potency, µM (highest dose often 46.1 µM), without a hit: top-dose activity, negative = inhibition, actives largely listed as inhibitors | actives 1.2% (n = 410,000) | AID 588855; also: % is scaled to controls: 0 for no effect and ±100 for the full control effect; nearly all actives have a fitted effect of over 65% in size
#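 Inhibition of TGF-beta-driven CAGA-GFP reporter expression in HEPG2 cells is measured by cellular GFP fluorescence after 18 h stimulation with 500 pg/mL recombinant TGF-beta in 1% FBS medium at 37 degrees C.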
# HT1080 IDH1KD tx: kills HT-1080 cells with IDH1 knockdown; HT-1080 IDH1 knockdown viability, ATP luminescence, 48 h; Potency, µM (doses to about 46.1 µM), for inactives: at the top dose activity, negative = toxicity, most hits filed as cytotoxic; actives 2% (n = 360,000); AID 686971;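 also: 0% = DMSO wells and -100% = cell-free medium wells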
#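 IDH1KD HT-1080 cells, 750/well, RPMI + 5% FBS; compound pinned after 2 h settling; 48 h, 37 °C; CellTiter-Glo luminescence; % activity normalised to DMSO and no-cell wells; curves fitted, classed by r2 and efficacy.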
# HepG2 viability: HepG2 cytotoxicity, counter-screen for TGF-b inhibitors; HepG2 CAGA-GFP viability, ATP luminescence, 18 h; Potency, µM (series often up to 46.1 µM), inactives show at the top dose activity change, negative = cytotoxicity, most hits filed as cytotoxic; actives 0.76% (n = 410,000)
#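 CellTiter-Glo luminescence gave cytotoxicity after 18 hours at 37 degrees C. The cells were HepG2 CAGA-GFP in 1% FBS DMEM, stimulated with 500 pg/mL TGF-beta after compound addition. %Activity was normalised to no-cell wells (complete cell-killing) and DMSO (no toxicity), and curves were fitted and classified.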
# HT1080NT lethal: kills 2HG-producing HT-1080-NT fibrosarcoma cells; actives 1.6% (n = 360,000); HT-1080-NT fibrosarcoma viability, CellTiter-Glo ATP luminescence, 48 h; Potency, µM (top dose mostly 46.1 µM), without a hit: at the top dose activity, negative = less viability, most hits filed as cytotoxic;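 also: NT is the 2HG producing partner of a matched IDH1 knockdown line; 0% = DMSO-treated cells and -100% = media-only wells without cells; nearly all actives have a fitted effect of over 55% in size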
#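 Compounds were tested in concentration-response format on HT-1080-NT cells for 48 hours at 37 degrees C. Cell viability came from CellTiter-Glo luminescence; curves were classified by r2, response magnitude and activity.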
# Numbers without * were called inactive; i = inactive; u = inconclusive; x = no result shown. Compounds with a hit are over-represented: about 3.8% of the library has one in this group of screens. Calls follow the shape of the dose curve; as a rule, active = well fitted curve in the direction sought with a large enough effect; inconclusive = small, poorly fitted or top-dose-only effect, or another doubt; inactive = no such curve, though single readings can be large; an effect the other way counts as inactive or inconclusive. Potency is read from the fitted curve at half-maximal effect.
SMILES,ATXN2 expr inh,S2 tox,TGFb SMAD3 inh,HT1080 IDH1KD tx,HepG2 viability,HT1080NT lethal
CCOC(=O)c1nnn(-c2ccc([N+](=O)[O-])cc2[N+](=O)[O-])c1C,1.0%,i,10µM*,u,15.8µM*,u
CC1C(=O)N(Cc2cn(CCC3OCCCO3)nn2)CCS(=O)(=O)N1Cc1ccc(-c2ccc(Cl)c(Cl)c2)cc1 (stereo not drawn),25.1µM*,25.1µM*,u,20.6µM*,-37.5%,u
O=C(CCn1cnc(-c2ccccc2)c1-c1ccccc1)N/N=C/c1ccccc1O,u,u,u,14.6µM*,-43.0%,13µM*
Cn1nnnc1SCCNCc1ccc(OCc2ccc(Cl)cc2)cc1,-29.0%,u,u,x,6.31µM*,x
O=C1NC(c2ccccc2Cl)=N/C1=C/c1ccco1,33.0%,i,u,-3.6%,17.8µM*,-3.3%
Cc1cc(N(C)C)cc(C)c1C=O,x,x,-16.3%,x,-7.6%,x
CCCCCn1c(N2CCC(Cc3ccccc3)CC2)nc2c1c(=O)[nH]c(=O)n2C,u,x,u,u,11.2µM*,20.6µM*
N#C/C(=C/c1ccco1)C(N)=S,-4.3%,i,-0.7%,0.0%,-25.7%,u
Cc1ccc(C(=O)CSc2nnc3ccccn23)c(C)c1,-16.6%,i,u,6.4%,-27.8%,1.9%
Cc1nc2c(Br)cc(Br)cc2c(=O)n1-c1ccccc1NC1OCC(O)C(O)C1O (stereo not drawn),u,i,6.3%,-13.7%,1.58µM*,-2.6%
Cc1cc(O)c2c(c1O)C(=O)[C@]13C(=C2O)C(=O)[C@@H]2[C@@H](O)[C@H]1[C@@H]1[C@H](O)[C@H]3C(=O)C3=C(O)c4c(O)cc(C)c(O)c4C(=O)[C@]312,u,u,u,0.92µM*,-25.9%,0.731µM*
Cc1ccc2c(c1)CCCN2C(=O)c1ccoc1C,-23.5%,i,17.6%,u,-2.5%,22.4µM*
Cc1cccc(NC(=O)CSc2nc(C)c(Cc3ccccc3)c(=O)[nH]2)c1,5.4%,i,u,-12.0%,-18.1%,-12.5%
O=[N+]([O-])c1ccc(Sc2nnnn2-c2ccccc2)c(Cl)c1,5.8%,i,-25.2%,10µM*,-94.7%,8.91µM*
O=C(c1ccccc1F)N(Cc1cc2cc3c(cc2nc1N1CCOCC1)CCC3)CC1CCCO1 (stereo not drawn),x,i,x,x,x,x
O=C(Cn1cc(SCc2ccc(C(F)(F)F)cc2)c2ccccc21)N1CCCC1,x,x,u,x,10µM*,x
CCc1cc(C(=O)N2CCN(C(=O)c3ccccc3)CC2)sc1C,-18.0%,i,0.0%,-1.2%,5.01µM*,-1.2%
COc1ccc(C(=O)CN2C(=O)c3ccccc3S2(=O)=O)cc1Br,u,u,-14.1%,2.8%,-50.2%,-2.3%
C=C(c1ccc2nc(NC(=O)OC)[nH]c2c1)c1cccs1,8.6%,u,u,0.731µM*,-38.1%,1.03µM*
CN(CCOc1ccc(Br)cc1)CC(O)COc1ccc(C#N)cc1 (stereo not drawn),u,i,u,u,-39.6%,20.6µM*
COc1ccccc1-c1cn[nH]c1-c1ccc(OCc2ccccc2F)cc1O,u,u,u,u,22.4µM*,u
O=C(c1cccc(N2CCNC2=O)c1)N1CCCC(Nc2cccc(F)c2)C1 (stereo not drawn),5.6%,i,-15.6%,-1.3%,-27.8%,0.0%
O=C(O)c1cc(O)c2c(c1)[C@@H]([C@H]1c3cc(C(=O)O)cc(O)c3C(=O)c3c(O[C@@H]4O[C@H](CO)[C@@H](O)[C@H](O)[C@H]4O)cccc31)c1cccc(O[C@@H]3O[C@H](CO)[C@@H](O)[C@H](O)[C@H]3O)c1C2=O,-2.3%,i,14.1µM*,-25.5%,-26.6%,-23.0%
Cc1cc(C(=O)CSc2nnc(NCc3ccccc3)s2)c(C)n1C,-13.5%,u,-7.2%,u,-6.0%,14.6µM*
COCC(=O)N1CCCC(C(=O)c2ccc(Oc3ccccc3)cc2)C1 (stereo not drawn),-19.6%,u,u,-1.4%,4.9%,-15.6%
SMILES,ATXN2 expr inh,S2 tox,TGFb SMAD3 inh,HT1080 IDH1KD tx,HepG2 viability,HT1080NT lethal
CCCC[C@H]1CCCO[C@@](C(=O)NCc2ccc(C)o2)(C(F)(F)F)C1,x,x,-5.6%,x,-10.6%,x
O=C(Nc1ccc(Cl)cc1)N1CCCN(Cc2ccccc2F)C1,-21.3%,i,7.4%,12.6µM*,-53.9%,u
CCOCC(=O)Nc1c(C(=O)N2CCN(c3ncccn3)CC2)oc2ccccc12,-5.0%,i,-5.5%,-2.2%,-28.2%,0.2%
Cc1c(C(=O)N2CCC(C)CC2)oc2ccc3c(c12)C(O)CC1(CCCCC1)O3 (stereo not drawn),13.9%,u,u,9.2µM*,-14.9%,u
Cc1cccc(OCC(=O)Nc2cc(-c3nc4cc(Cl)ccc4o3)ccc2C)c1,x,x,u,x,-9.8%,x
CCCc1nc2ccc(C)cn2c1Cc1cccc(F)c1,-36.9%,u,u,u,-23.2%,-18.0%
CC(C)(C)c1nnc(NC(=O)C2CCN(c3ncccn3)CC2)s1,13.1%,i,-1.7%,5.8%,-9.2%,5.6%
CC1CCN(C2=NC(=O)/C(=C/c3ccccc3F)S2)CC1,26.7%,i,-14.3%,-21.4%,-28.8%,-4.3%
COc1ccc(Cl)cc1Cn1c(C)c(C(=O)N(C)Cc2ccc(F)cc2)sc1=O,-3.6%,i,-10.0%,4.8%,2.7%,0.2%
Cc1ccc(OCCCCN2CCCCC2)c(C)c1,-1.1%,i,-5.0%,-0.4%,1.7%,-1.9%
CN(C)CCN1C(=O)C(=O)/C(=C(/O)c2ccc(S(=O)(=O)N3CCOCC3)cc2)C1c1ccc(F)cc1 (stereo not drawn),1.2%,i,-4.2%,9.1%,12.6µM*,8.2%
CC(NC(=O)Nc1nnc(C(F)(F)F)s1)(C(F)(F)F)C(F)(F)F,u,u,u,3.26µM*,-43.4%,7.31µM*
Cc1cc(C(=O)Nn2c(-c3ccc(Br)cc3)nc3ccccc3c2=O)ccc1[N+](=O)[O-],0.0%,i,12.6µM*,u,-31.4%,32.6µM*
CCCCC(=O)NC(c1ccc(N(CC)CC)cc1)c1ccc2cccnc2c1O (stereo not drawn),2.82µM*,i,u,u,-47.2%,u
Cc1cccc(Oc2nc3ccccn3c(=O)c2/C=C(\C#N)c2nc3ccccc3s2)c1C,10.9%,i,2.0%,x,-3.4%,x
CCNc1nc(-c2sc(NC(=O)C(C)(C)C)nc2C)c(-n2cc(-c3ccccc3)nn2)s1,14.1µM*,x,x,u,x,u
CCOc1ccc(C2=Nn3c(nnc3-c3ccc(OC)cc3)SC2)cc1,-25.2%,i,u,6.51µM*,-42.0%,u
COC(=O)[C@@H]1CCCN1C(=O)c1c(OC)cc(=O)n2c1CCN(Cc1cc(OC)ccc1F)CC2,x,i,x,x,x,x
Clc1ccc2c(N3CCCC3)ccnc2c1,-35.5%,i,-8.1%,-14.2%,-36.3%,-21.5%

# Source: PubChem (National Center for Advancing Translational Sciences (NCATS))
